# This is a sample that favours compounds with a hit; in the whole collection about 1.4% have one here.
# SSB-PriA inh – inhibitors of Klebsiella pneumoniae PriA binding to SSB C-terminal tail. AID 1272365. AlphaScreen SSBct-PriA binding, biotinylated peptide. inhibition, % at 33 µM. 430,000 compounds, 0.6% hits; in the data active = inhibition mostly above about 37%, no sharp cut-off; inactive = mostly below about 20%;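 also: plate controls were negative control peptide for no effect and reference peptide for full effect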
# FadD28 binding – blocks FadD28 binding to the bisubstrate probe. fluorescence polarization. inhibition, % at 12.5 µM. 360,000 compounds, 0.22% hits. AID 588549; in the data active = inhibition above about 8.5%, passing the limit was not always enough
# PrPC TRFRET – reduces human prion protein on the cell surface; cell surface PrPC, TR-FRET read-out; 370,000 compounds, 0.43% hits; P04156; AID 720596; inhibition, % at 13.8 µM; in the data active = inhibition above about 24%; also: 0% = median of the test wells and 100% = reference compound wells
# PrP 5UTR inh – suppresses PrP 5' UTR mRNA reporter expression; 340,000 compounds, 0.35% hits; inhibition, % (concentration not given with the values); cell-based PrP 5' UTR mRNA reporter, plate reader; in the data active = inhibition above about 52%; also: 0 = median of the neutral control wells
# Vc quorum ag – induces V. cholerae light production without autoinducers | V. cholerae BH1578 lux reporter, luminescence, 6 h | activation, % at 18.7 µM | 350,000 compounds, 0.16% hits; in the data active = activation mostly above about 9.7%, no sharp cut-off
# Numbers without * were called inactive; i = inactive; x = no result given; + = active, no number; ! = not active in a repeat.
SMILES,SSB-PriA inh,FadD28 binding,PrPC TRFRET,PrP 5UTR inh,Vc quorum ag
O=C(O)Cc1ccc(O)c2ncccc12,87*,x,x,x,x
S=c1nc[nH]c2c1sc1nc(-c3ccccc3)c3c(c12)CCCC3,-8,15*,2,-9,i
O=C(CNCc1ccccn1)N1CCc2ccccc2C1,78*,-3,-5,-15,0
Cn1nc(-c2cccs2)cc1C(=O)N1CCC[C@H](c2nnc(C(F)(F)F)o2)C1,-13,x,x,x,x
Cc1ccc(NC(=O)CN2C(=O)S/C(=C/c3ccc(O)c([N+](=O)[O-])c3)C2=O)cc1C,-1,31*,-7,-17,1
CCOc1ccc(NC(=O)CSc2nnc(-c3ccccn3)n2N)cc1,64*!,0,-2,8,i
Cc1cc(NC(=O)c2ccc(S(=O)(=O)N3CCCc4ccccc43)cc2)n(C)n1,-1,x,x,x,x
CCCCOc1ccc(NC(=O)c2cnc(C)cn2)cc1,-25,-3,0,-54,17*
CC(C)COC(=O)CNc1n[nH]c(=S)[nH]c1=O,0,-3,0,-16,+
COCc1nnc(NS(=O)(=O)c2ccc(F)cc2)s1,-14,0,2,-19,-1
O=C(COc1ccccc1Cl)Nc1ccc(S(=O)(=O)N2CCOCC2)cc1,-11,-1,1,-6,i
CCn1nc(C(=O)N2CC(=O)Nc3ccccc32)cc1C,-17,x,x,x,x
O=c1ccc(C(F)(F)F)cn1Cc1cc(=O)n2ccsc2n1,-3,-2,7,-23,i
CC(=O)Nc1ccc(C(=O)N2CCC(Oc3ncccc3Cl)CC2)cc1,3,x,x,x,x
O=C1CCCC/C1=C\Nc1ccc(C(=O)O)c(O)c1,2,31*,2,-4,i
CCOc1ccc(-c2nc(C#N)c(N3CCCCCC3)o2)cc1,93*,0,-3,-24,0
CC1Oc2cc3c(-c4c(O)cc(O)c5c(O)c6c(cc45)OC(C)C(C)C6=O)c(O)cc(O)c3c(O)c2C(=O)C1C (stereo unspecified),3,31*,x,39,0
COc1ccc(C(=O)NCC2CCCO2)cc1S(=O)(=O)N1CCCc2ccccc21 (stereo unspecified),3,1,-3,5,0
COc1cccc(C=Nn2c(COc3ccccc3)n[nH]c2=S)c1OC,9,x,x,x,x
O=C(Nc1nccs1)C1CCN(c2ccc(-c3ccc(F)cc3)nn2)CC1,-11,x,x,x,x
CC(SCc1cc(=O)n2c([nH]c3ccccc32)c1C#N)C(=O)O (stereo unspecified),-11,10*,5,-32,1
O=C(O)c1ccc(N/N=C/c2ccc(-c3ccccc3)cc2)cc1,x,19*,10,-67,i
O=S(=O)(c1c(Cl)cccc1Cl)N1CCCCCC1,-13,x,x,x,x
Cc1cc(C=NNC(N)=S)c(O)c(C=NNC(N)=S)c1,59*,x,x,x,x
O=C1C(c2ccccc2)=C(N2CC2)c2ccccc21,41*,-2,-40,-38,i
SMILES,SSB-PriA inh,FadD28 binding,PrPC TRFRET,PrP 5UTR inh,Vc quorum ag
Cc1ccc(-n2ccnc2N2CCN(C(=O)c3ccc(C)c(C)c3)CC2)cc1,36*,x,x,x,x
O=C(c1ccccc1F)N1CCC(CSCc2ccco2)CC1,12,x,x,x,x
CC1CN(Cc2ccc(C(=O)Nc3nc(-c4ccccn4)cs3)cc2)CC(C)O1 (stereo unspecified),114*,x,x,x,x
CCOc1ccc(-c2csc3c(=O)[nH]c(N4CCN(c5ccccn5)CC4)nc23)cc1OCC,-2,x,x,x,x
O=C(CSc1ccc(F)cc1)NCCn1nc(C(F)(F)F)c2c1CCCC2,-13,x,x,x,x
Cc1nc(N)sc1-c1csc(Nc2cccc(C(=O)O)c2)n1,-11,23*,7,0,0
O=C(/C=C/c1cccs1)Nc1nc(-c2ccccn2)cs1,66*,x,x,x,x
O=S(=O)(c1ccc(F)cc1)C1CN(S(=O)(=O)c2ccccc2Br)C1,-23,x,x,x,x
CCN1CCCc2cc(CCNC(=O)c3ccc(OC(C)C)cc3)ccc21,61*,x,x,x,x
CCSc1ccccc1C(=O)Nc1nnc(Cc2cccs2)o1,40*,x,x,x,x
Fc1ccc2c(c1)C(c1ccc(N3CCOCC3)cc1)=NNC(c1cccs1)=N2,40*,-3,x,-19,-1
CC(C)(C)c1ccc(S(=O)(=O)NCC#CCN2CCCC2)cc1,-4,x,x,x,x
NC(=O)c1ccccc1OCC#CCNC(=O)Cn1ccc2ccccc21,-19,x,x,x,x
COCCN1CCCc2ccc(NS(=O)(=O)c3ccc(OCC(C)C)cc3)cc21,39*,x,x,x,x
N#Cc1nc(-c2ccco2)oc1N1CCN(C(c2ccccc2)c2ccccc2)CC1,5,0,0,-81,i
Cc1ccc(S(=O)(=O)Nc2ccc(O)c3ccccc23)c(C)c1,17,55*,-10,-24,i
Nn1c(Cc2cccc3ccccc23)nnc1SCC(=O)NCC1CCCO1 (stereo unspecified),52*,-1,0,0,i
COc1ccccc1-c1cc(=O)c2cc(NC(=O)c3ccccn3)ccc2o1,-4,x,x,x,x
Cc1cc(NC(=O)CS(=O)(=O)c2cn(CC(=O)N3CCCC3)c3ccccc23)no1,-14,x,x,x,x
CN(CC#CCNC(=O)Cc1ccccc1Cl)Cc1ccccc1,-7,x,x,x,x
C#CCn1c(=NC(=O)CSCC(=O)NC2CCCCC2)sc2ccccc21,43*,x,x,x,x
O=[N+]([O-])c1ccc(O)c(C=Nc2cccc3ccccc23)c1,11,-3,0,-30,i
COc1cc(/C=N/n2nnnc2N)ccc1OC(C)=O,x,0,-4,-7,240*
COc1cnc(-c2ccccn2)nc1OC,112*,x,x,x,x
CCC(=O)Nc1nnc(S(=O)(=O)N2CCCC2)s1,1,-1,-7,-13,x
SMILES,SSB-PriA inh,FadD28 binding,PrPC TRFRET,PrP 5UTR inh,Vc quorum ag
O=C1C2ON(c3ccccc3)C(c3ccncc3)C2C(=O)N1c1ccc(Br)cc1 (stereo unspecified),2,-2,2,-14,-3
CC(=O)c1cccc(S(=O)(=O)N(Cc2cc3cc4c(cc3[nH]c2=O)OCCO4)CC2CCCO2)c1 (stereo unspecified),5,-3,2,-14,i
O=C(O)c1cc(N/N=C/c2ccc(-c3ccccc3)cc2)ccc1Cl,x,19*,-4,-87,i
Nc1cc(-c2ccccn2)[nH]n1,17,x,x,x,x
O=C(NCCCn1ccnc1)Nc1cccc(I)c1,27,x,x,x,x
O=C1c2ccccc2C(=O)N1CCCCN(C(=O)c1cccc(Cl)c1)c1ccc(F)cc1F,2,x,x,x,x
CC(Cc1ccoc1)NC(=O)c1cn(C)nn1 (stereo unspecified),1,x,x,x,x
COc1ccc(CCCc2nnc(SCC(=O)N/N=C\c3ccc(O)c(OC)c3)o2)cc1C,x,-6,-4,-16,-1
COc1ccc(C(=O)Nc2nnc(S(=O)(=O)N3CCCCCC3)s2)cc1OC,82*,0,6,0,0
c1ccc(-c2nnc3sc(-c4ccccn4)nn23)cc1,45,x,x,x,x
Cc1nn(-c2ccccc2)c(N2CCCC2)c1C=NNc1ccc(S(N)(=O)=O)cc1[N+](=O)[O-],80*,x,x,x,x
CCN=c1scc(-c2ccco2)n1N=Cc1ccc(OC)c(O)c1,10,x,x,x,x
